This is a sample that favours compounds with a hit; in the whole collection about 1.3% have one here.
AmpC inh no detg: AmpC beta-lactamase inhibition without detergent; P00811; AmpC nitrocefin hydrolysis, absorbance 480 nm, 0.0001% Triton; Potency, µM (titrated, usually from 57.1 µM), hits mostly inhibitors; 330,000 compounds, 0.52% hits; further: nearly all actives have a fitted effect of over 20% in size
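20 mM phosphate pH 7.0 + 0.01% (detergent screen) or 0.0001% Triton X-100; 5.3 nM AmpC reagent; cpd preinc 15 min RT; nitrocefin (800 uM stock) to start; A480 q20 s × 4 min; Activity was normalised to no-enzyme and no-compound control wells.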
AMA1 RON2 block: disrupts binding of P. falciparum AMA1 to RON2. Potency, µM (series often up to 58.2 µM), usual class: inhibitors. AlphaScreen AMA1-biotinylated RON2 peptide binding. 360,000 compounds, 0.2% hits; further: nearly all actives have a fitted effect of over 45% in size
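AMA1 (3D7) with his tag at 25 nM final met compounds first, then biotinylated RON2 peptide at 25 nM; detection used donor plus acceptor beads, 10 µg/mL apiece, read by AlphaScreen after 30 min at room temperature.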
LmPK inhibitor: inhibitors of Leishmania mexicana pyruvate kinase; 290,000 compounds, 0.37% hits; Q27686; AID 1721; Potency, µM (series often up to 57.5 µM), hits mostly inhibitors; purified LmPK, Kinase-Glo ATP luminescence, 1 h
Target sequence (Q27686 whole entry, looked up): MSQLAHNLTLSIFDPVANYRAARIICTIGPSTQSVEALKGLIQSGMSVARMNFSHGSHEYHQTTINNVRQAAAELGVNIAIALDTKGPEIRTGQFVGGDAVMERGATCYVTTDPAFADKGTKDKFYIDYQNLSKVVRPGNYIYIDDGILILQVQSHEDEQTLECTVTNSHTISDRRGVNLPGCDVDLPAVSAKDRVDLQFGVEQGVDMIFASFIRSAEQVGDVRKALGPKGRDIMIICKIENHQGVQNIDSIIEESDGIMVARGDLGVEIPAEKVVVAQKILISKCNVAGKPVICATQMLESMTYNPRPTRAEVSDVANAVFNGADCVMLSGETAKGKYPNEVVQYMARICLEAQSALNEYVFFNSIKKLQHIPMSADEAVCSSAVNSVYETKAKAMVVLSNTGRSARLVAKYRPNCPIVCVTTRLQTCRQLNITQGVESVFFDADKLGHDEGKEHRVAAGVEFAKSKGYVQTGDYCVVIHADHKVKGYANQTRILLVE
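0.1 nM LmPK, 0.5 mM PEP, 0.1 mM ADP; 50 mM imidazole pH 7.2, 7 mM MgCl2, 50 mM KCl; 1 h RT. Kinase-Glo luminescence readout, normalized to no-enzyme (full inhibition) and uninhibited wells.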
AmpC detergent: inhibitors of E. coli AmpC beta-lactamase with detergent; P00811; AmpC hydrolysis of nitrocefin, absorbance 480 nm, 0.01% Triton; Potency, µM (top dose mostly 114 µM), most hits filed as inhibitors; 370,000 compounds, 0.041% hits; AID 485294; further: nearly all actives have a fitted effect of over 25% in size
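AmpC (5.3 nM in the dispensed reagent) in 20 mM phosphate pH 7.0 with 0.01% (detergent screen) or 0.0001% Triton X-100 was preincubated with compounds for 15 min at room temperature. Nitrocefin was then added from an 800 uM solution, and hydrolysis was followed at 480 nm.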
FBPA Giardia inh: Giardia lamblia aldolase inhibition; 290,000 compounds, 0.71% hits; A8B2U2; purified Giardia FBPA; Potency, µM (series often up to 59.6 µM), actives largely listed as inhibitors; further: nearly all actives have a fitted effect of over 55% in size
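Giardia FBPA (40 nM reagent) was preincubated 10 min at RT with compound (up to 57.5 uM final), then substrate plus GAPDH/TPI/NAD/arsenate coupling system with diaphorase/resazurin was added; resorufin fluorescence (525/598 nm) was read after 20 min.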
Hits are given with their value; i = inactive; ? = inconclusive; nt = not tested or not shown. The call rests on the fitted dose curve; in most records, active means well fitted curve in the direction sought with a large enough effect; inconclusive means small, poorly fitted or top-dose-only effect, or another doubt; inactive means no such curve, though single readings can be large; an effect the other way counts as inactive or inconclusive.

SMILES	AmpC inh no detg	AMA1 RON2 block	LmPK inhibitor	AmpC detergent	FBPA Giardia inh
Cc1ccc(C(=O)Nc2cccc(C(=O)N3CCOCC3)c2)cc1Cl	i	i	i	?	i
CCCCOCCCNC(=O)C[C@@H]1C[C@@]2(C(=O)OC)CCCCC=C2N(CCc2ccc(OC)c(OC)c2)C1=O	nt	i	nt	nt	nt
CN=c1scc(-c2ccccc2F)n1/N=C/c1ccc[nH]1	i	i	i	i	i
CC1=C(C)/C(=N\OS(=O)(=O)c2ccc(C)cc2)C=CC1=O	i	?	i	i	4µM
Clc1ccc(-c2nn3c(-c4ccccc4)nnc3s2)cc1	i	i	i	i	i
CCOc1ccc(CC(=O)NCC(c2cccs2)S(=O)(=O)c2ccc(F)c(C)c2)cc1 (configuration not stated)	nt	nt	nt	i	nt
S=c1[nH]nc(Cc2cccs2)n1-c1ccccc1Cl	i	i	10µM	i	i
COc1cc(NS(=O)(=O)c2ccc([N+](=O)[O-])cc2)c2ncccc2c1	nt	nt	nt	nt	18µM
O=C(CC1S/C(=N/N=C/c2ccco2)NC1=O)Nc1ccccc1 (configuration not stated)	i	i	i	i	i
COc1cccc(OCc2cc(/C=N/Nc3ccc(C(=O)O)cc3)ccc2OC)c1	17.8µM	i	i	i	i
NCCCCCCCCCCNCCCN	nt	nt	nt	nt	i
O=C(CN1c2ccccc2Sc2ccccc21)NNC(=S)Nc1ccc(Cl)cc1Cl	16µM	i	i	i	i
O=C1CN(C(=O)CN2CCN(S(=O)(=O)c3ccccc3)CC2)c2ccccc2N1	nt	i	nt	nt	nt
COc1ccccc1NC(=O)Nc1ccc2c(c1)CCC2	10µM	i	i	i	nt
COc1ccccc1-n1c(-c2cn(C)nc2C)n[nH]c1=S	i	i	22µM	i	?
CC(=O)c1c(C)n(-c2ccccc2Br)c2ccc(O)cc12	i	i	i	i	i
COc1ccccc1NC(=O)c1ccc(NS(=O)(=O)c2cccc3cccnc23)cc1	7.9µM	i	i	i	i
O=C(Nc1ccccc1)c1sc2cc(C(F)(F)F)cnc2c1-c1cccs1	4.5µM	i	i	i	i
Cc1ccc(NC(=O)CN2C(=O)N/C(=C/c3ccc(C)o3)C2=O)cc1	i	i	i	i	?
Cc1cc(C)cc(NC(=O)Nc2ccc(N3CCCCC3)cc2)c1	15.8µM	i	i	i	i
NC(CSSCC(N)C(=O)O)C(=O)O (configuration not stated)	nt	nt	nt	nt	i
Cc1ccccc1-n1c([C@@H]2C[C@H]2c2ccccc2)n[nH]c1=S	i	i	11µM	i	i
COCCc1ccc(OC2(C)CCN(Cc3cccn3-c3nccs3)C2)cc1 (configuration not stated)	nt	i	nt	nt	nt
Cc1ccc(C2(CCNCc3ccc(N(C)C)cc3)CCOC(C(C)C)C2)cc1 (configuration not stated)	i	10µM	i	i	i
Cc1ccc(C)c(N2CCN(c3nc4ccccc4n4nnnc34)CC2)c1	nt	nt	nt	i	nt
SMILES	AmpC inh no detg	AMA1 RON2 block	LmPK inhibitor	AmpC detergent	FBPA Giardia inh
O=C(Nc1ccc(Cl)c(C(F)(F)F)c1)c1nc2ccccc2nc1N1CCCCC1	nt	nt	nt	i	nt
NS(=O)(=O)c1cccc(NC(=O)c2cc(-c3cccs3)nc3ccccc23)c1	17.8µM	i	i	i	i
C=CC(=O)Nc1cccc(N(C)c2ccnc(Nc3ccc(N4CCN(C)CC4)cc3)n2)c1	nt	22µM	nt	nt	nt
CS(=O)(=O)c1ccc(Cl)c(NC(=O)CCN2C(=O)C3CC=CCC3C2=O)c1 (configuration not stated)	i	i	nt	i	nt
O=C(O)CSc1cc(NS(=O)(=O)c2cccc([N+](=O)[O-])c2)c2ccccc2c1O	i	i	14.1µM	i	2.51µM
CN(C)CCN(C)c1cc2c(c3c1ccn3C)C1CCC2O1 (configuration not stated)	nt	i	nt	nt	nt
CCOC(=O)C1=CCN(S(=O)(=O)c2ccccc2C)C1c1cccc(Br)c1 (configuration not stated)	nt	i	nt	nt	nt
OCC(CO)(CO)N=Cc1c(O)ccc2ccccc12	i	i	i	i	?
COc1cc2c(cc1OC)C(c1ccc(-c3ccc(Cl)c(Cl)c3)o1)=NCC2	i	i	12.6µM	i	i
Oc1ccc(N=Nc2c(O)ccc3ccccc23)cc1	i	17µM	i	?	?
COc1cc(/C=N/NC(=O)C(Cc2c[nH]c3ccccc23)NC(=O)OCc2ccccc2)cc([N+](=O)[O-])c1O (configuration not stated)	10µM	i	i	i	i

Assay outcomes (PubChem)
